Data reported in PubChem BioAssay (NCI).
Compounds without any hit were thinned out: in the full panel of roughly 79,000, 15% have a hit. The source made the active and inactive calls. Cut-off read from the data, not from the text of the source: active = growth inhibition above about 70%; inactive = the rest.

Assays:
[1] = NCI Yeast Anticancer Drug Screen. Data for the rad50 strain (AID 155);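 note: 0% = growth of vehicle-only cultures of the same strain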; details: S. cerevisiae rad50 strain growth inhibition; at 50.0 µM; active compounds read high
In short: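 Yeast carrying a defined DNA repair defect were exposed to test compounds, and growth was compared with vehicle-treated controls to give percent inhibition.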

[2] = NCI Yeast Anticancer Drug Screen. Data for the mec2-1 strain (AID 157); details: S. cerevisiae mec2-1 strain, at 50.0 µM, active compounds read high
In short: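 Readout is yeast growth inhibition, normalised to vehicle-treated controls, in the mec2-1 strain exposed to compound.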

[3] = NCI Yeast Anticancer Drug Screen. Data for the sgs1 mgt1 strain (AID 161);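 note: 0% = growth of cultures given vehicle only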; details: S. cerevisiae sgs1 mgt1 strain, at 50.0 µM, active compounds read high
In short: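 Growth of a repair-deficient yeast mutant was monitored after compound treatment and expressed as inhibition relative to vehicle-treated cultures.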

[4] = NCI Yeast Anticancer Drug Screen. Data for the cln2 rad14 strain (AID 165);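 note: 0% = growth equal to vehicle treated cultures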; details: S. cerevisiae cln2 rad14 strain, at 50.0 µM, active compounds read high
In short: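 Relative to vehicle controls, growth inhibition of compound-treated cln2 rad14 yeast was recorded.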

[5] = NCI Yeast Anticancer Drug Screen. Data for the bub3 strain (AID 167); details: S. cerevisiae bub3 mutant strain, at 50.0 µM, active compounds read high
In short: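 Compounds were applied to a genetically altered yeast strain carrying a cell-cycle control defect. Growth inhibition was scored against vehicle-treated controls.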

[6] = NCI Yeast Anticancer Drug Screen. Data for the mlh1 rad18 strain (AID 175); details: S. cerevisiae mlh1 rad18 strain growth inhibition; at 50.0 µM; active compounds read high
In short: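 Test agents were incubated with a yeast strain of defined genotype (DNA damage repair defect). Inhibition of growth was derived by comparison with vehicle-exposed cultures.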

Measured: growth inhibition

NC(=O)Nc1ccc(Cc2ccc(NC(N)=O)cc2)cc1
inactive: [1] -15.4% | [2] -26.8% | [3] 10.7% | [4] 10.8% | [5] 12.9% | [6] 12.3%

CC(=O)NCCCOc1ccc(N)cc1
inactive: [1] -3.7% | [2] 4.05% | [3] -0.4% | [4] -27.1% | [5] -2.3% | [6] -11.9%

COCOc1ccc(C(=O)C(C)c2ccc(OCOC)cc2OCOC)c(O)c1 (stereo not given)
inactive: [1] 39.4% | [2] 17.2% | [3] 26.8% | [4] 23.2% | [5] 40.8% | [6] 36.8%

CCOC(=O)C1CC1C#N (stereo not given)
inactive: [1] 3.4% | [2] -11.9% | [3] 9% | [4] 13.9% | [5] 9.95% | [6] 7.75%

CCCCOC(=O)C(C)OC(=O)COc1ccc(Cl)cc1C (stereo not given)
inactive: [1] 5.05% | [2] -13.7% | [3] 15.4% | [4] -40.7% | [5] 2.25% | [6] -1.05%

c1ccc(CCCC2Sc3cccc4cccc(c34)S2)cc1
inactive: [1] -47.2% | [2] -25.6% | [3] -18.6% | [4] 14.4% | [5] -16% | [6] -28.5%

Cc1c([N+](=O)[O-])cc(C(C)(C)C)c(OC(=O)C(C)(C)C)c1[N+](=O)[O-]
active: [5] 92.4%
inactive: [1] 53.4% | [2] 44.9% | [3] 59.8% | [4] 41.5% | [6] 54.3%

N#C/C(=C\NC(=S)C(N)=S)C(=O)c1ccc2ccccc2c1
inactive: [1] 40.4% | [2] 30.3% | [3] 40.5% | [4] 33.5% | [5] 24.3% | [6] 50.9%

O=[N+]([O-])c1ccc2[nH]c3nc4ncccc4nc3c2c1
inactive: [1] -3.4% | [2] 3.35% | [3] 4.7% | [4] -20.1% | [5] 0.25% | [6] 0.7%

Clc1ccc2noc(-c3ccccc3)c2c1
inactive: [1] 22.6% | [2] 3.05% | [3] 4% | [4] 0.85% | [5] 0.7% | [6] 23.6%

COC(=O)/C(C)=C/C=C/C(C)C(O)C(C)C1OC(CC(OC)OC)C(C)C(O)C1C (stereo not given)
inactive: [1] 28.9% | [2] 22.2% | [3] 9.75% | [4] 2.65% | [5] 2.9% | [6] 19.9%

CC(Br)C(=O)Nc1ccc(C(=O)O)c(O)c1 (stereo not given)
inactive: [1] 3.85% | [2] -32.8% | [3] -18.8% | [4] 20.9% | [5] -7.5% | [6] 2.95%

CC12CC1CCCC2OC(=O)c1cc([N+](=O)[O-])cc([N+](=O)[O-])c1 (stereo not given)
inactive: [1] 4.75% | [2] 2.15% | [3] -5.7% | [4] -12.7% | [5] -7.65% | [6] -0.15%

CC12CC(=O)OC(C1)C(=O)c1ccccc12 (stereo not given)
inactive: [1] 8.9% | [2] 16.1% | [3] 2.85% | [4] 4.45% | [5] 1.7% | [6] -3.15%

NC(=O)C(CC(=O)O)NC(=O)c1ccccc1 (stereo not given)
inactive: [1] 8.05% | [2] 1.15% | [3] 3.45% | [4] -35% | [5] -10.7% | [6] 10.1%

Cc1cc(N(CCC#N)CCC#N)ccc1/C(N=Nc1ccc([N+](=O)[O-])cc1)=N\NC(=O)c1cc(Cl)ccc1C(=O)c1ccccc1
inactive: [1] 9.3% | [2] 3.15% | [3] -15.7% | [4] -4.25% | [5] -22.4% | [6] 7.7%

NC(=O)Cc1c[nH]c2ccc(Br)cc12
inactive: [1] -24.1% | [2] -53.8% | [3] -8.4% | [4] 11.4% | [5] -20.7% | [6] -13.2%

Cc1ccc(Nc2ccc(O)cc2)cc1
inactive: [1] 40.4% | [2] -2.1% | [3] 29.5% | [4] -8.25% | [5] -10.8% | [6] 26%

CCOC(=O)c1c(C)[nH]c(=S)c(C#N)c1-c1cccc2ccccc12
inactive: [1] -10% | [2] 9.45% | [3] 38% | [4] -12.6% | [5] 17.8% | [6] -31.3%

O=c1ccc2cc(Cl)ccc2o1
inactive: [1] 12.6% | [2] -12.9% | [3] -7.8% | [4] -16.4% | [5] 18.1% | [6] -20.1%

Cc1c([N+](=O)[O-])cc(C(C)(C)C)c(OC(=O)C(Cl)(Cl)Cl)c1[N+](=O)[O-]
active: [2] 72.5% | [3] 73.9% | [4] 78.8% | [5] 88.9% | [6] 72.8%
inactive: [1] 58.3%

CC12CC3CC(O)(C1)CC(O)(C3)C2
inactive: [1] 7.25% | [2] -11.1% | [3] -1.45% | [4] 22.2% | [5] -8.3% | [6] 4.15%

N#C/C(=C\c1cccc(Cl)c1)C(=O)c1ccccc1
inactive: [1] 1.1% | [2] 11.3% | [3] -1.35% | [4] 13.1% | [5] 0.2% | [6] 33.2%

CC(C)NC(=O)OCCN=C1c2ccccc2C(Br)C(Br)c2ccccc21 (stereo not given)
inactive: [1] 3.25% | [2] -5.1% | [3] 2.05% | [4] 1.1% | [5] 4.9% | [6] 8.6%

O=C1NCCc2c1sc1ccccc21
inactive: [1] -9.95% | [2] 2.45% | [3] -0.95% | [4] 1.5% | [5] -1.05% | [6] -6.9%

CN1CCC(Cl)(C(=O)c2ccccc2)CC1
inactive: [1] 26.2% | [2] 4.35% | [3] 25.6% | [4] -9.5% | [5] 5% | [6] 8.25%

COc1cccc2c(NCCCCCO[N+](=O)[O-])cc[n+](C)c12
inactive: [1] 25.7% | [2] -24.4% | [3] 9.85% | [4] 8.7% | [5] 16.6% | [6] 29.1%

C1=CC([P+](Cc2ccccc2)(c2ccccc2)c2ccccc2)CC1 (stereo not given)
inactive: [2] 65.5% | [3] 55.9% | [4] -1.55% | [5] 52.6% | [6] 52.9%
active: [1] 81.8%

CCN(c1ccccc1)S(=O)(=O)c1ccccc1N
inactive: [1] -0.75% | [2] -13.2% | [3] 10.7% | [4] 14.4% | [5] -3.6% | [6] -0.4%

OCc1c(CO)c(-c2ccc(Cl)c(Cl)c2)n2c1CCC2
inactive: [1] 13.4% | [2] 2.4% | [3] 8.1% | [4] 14.9% | [5] -0.2% | [6] 51%

COc1cc2c(cc1OC)C(=O)Cc1ccc3c(c1CN(C)CC2)OCO3
inactive: [1] -19.9% | [2] -42.7% | [3] -21.7% | [4] 2.7% | [5] -40.5% | [6] -17.9%

CSc1nc(SC)c(Nc2cccc(C)c2)c(SC)n1
inactive: [1] -8.65% | [2] 7.7% | [3] 4.2% | [4] -38% | [5] 21.8% | [6] -0.3%

Cc1ccc(Sc2cccc3c2C(=O)c2c(Sc4ccc(C)cc4)cccc2C3(Br)c2ccccc2)cc1
inactive: [1] 13.9% | [2] -8.95% | [3] -2.95% | [4] -27.2% | [5] -0.15% | [6] 0.1%

CNCC(=O)Nc1ccc2c(c1)C(=O)c1ccc(NC(=O)CNC)cc1C2=O
inactive: [1] 11.5% | [2] 13.9% | [3] 19.4% | [4] -2.25% | [5] -11.9% | [6] 23.8%

CC(=O)OC(CC1(C)C(C)CCC23COC(=O)C2=CCCC31)c1ccoc1 (stereo not given)
active: [1] 87.3% | [2] 82.2% | [3] 85.7% | [5] 81.2% | [6] 82%
inactive: [4] 63.5%

CC1OC(n2cc(F)c(=O)[nH]c2=O)CCC1O (stereo not given)
inactive: [1] 7% | [2] 10.2% | [3] 33.2% | [4] -10.1% | [5] -29.2% | [6] -60.5%

CC(=O)O[C@]12CCCC1C1(O)C(O)CCCC12 (stereo not given in full)
inactive: [1] -30.7% | [2] -50.1% | [3] -72.3% | [4] -9.55% | [5] -30.6% | [6] -34.6%

Nc1nc2c(c(-c3ccccc3Cl)n1)COC/C2=C\c1ccccc1Cl
inactive: [1] 15.7% | [2] 18.8% | [3] 54% | [4] 25.1% | [5] 41.1% | [6] 50%

Clc1ccccc1Nc1c2ccccc2nc2ccccc12
active: [1] 94.5% | [2] 98.1% | [3] 85.1% | [4] 96.3% | [5] 88.7% | [6] 97.7%

CCOC(=O)c1cnc2c(cnn2C(C)C)c1NN
inactive: [1] -15.6% | [2] -9.05% | [3] 48.2% | [4] -23.9% | [5] 53.4% | [6] -15.4%
